Results from PubChem BioAssay AID504466 (National Center for Advancing Translational Sciences (NCATS), 2011).
The whole screen tested about 330,000 compounds, of which about 4,200 (1.3%) were called active. Roughly 6% stayed inconclusive and do not appear here. The list comes from a sample in which actives are over-represented; it also holds similar structures and randomly drawn compounds. Unmarked numbers belong to inactive results. The call rests on the fitted dose curve; in most records, active means well fitted activation curve with a large enough effect; inconclusive means small, poorly fitted or top-dose-only effect; inactive means no such curve, though single readings can be large or run the other way.

experiment: qHTS screen for small molecules that induce genotoxicity in human embryonic kidney (HEK293T) cells expressing luciferase-tagged ELG1; details: HEK293T ELG1-luciferase reporter, luminescence, 16 h; series mostly up to 46 µM; activity change, positive = activation: at the top concentration; further: nearly all actives have a fitted effect of over 60% in size; on activity change, positive = activation: % of control where 0% means no effect
How it was run: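 Reporter readout depends on ELG1 protein level, which increases with genetic stress. After 16 hr compound exposure at 37 °C, luciferase activity was quantified using ONE-Glo.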
Potency means the concentration at half of the fitted maximal effect.

Row | Compound | activity change, positive = activation | Potency
1 | CN(C)S(=O)(=O)c1ccc2oc(SCC(=O)Nc3ccccc3F)nc2c1 | – | 10.3 µM (active)
2 | Cc1ccc(-c2nc3ccccc3[nH]2)cc1N | – | 1.64 µM (active)
3 | O=c1oc2ccccc2cc1-c1cn(-c2ccccc2)c(=S)[nH]1 | – | 0.0461 µM (active)
4 | Cc1ccc2nc(NC3=NCN(CCc4ccccc4)CN3)nc(C)c2c1 | -4.53% | –
5 | Cc1ccc(C(=O)NCC(=O)NC2CC2)cc1 | 3.52% | –
6 | COc1ccccc1CNC(=O)COC(=O)c1cccs1 | -1.05% | –
7 | C[C@@H]1C(c2ccc(F)cc2)=NN(c2ccc(Br)cc2)[C@H]1C(=O)N1CCOC1=O | 2.71% | –
8 | COc1ccc(NS(=O)(=O)c2ccc(C(=O)Nc3c(C)n(C)n(-c4ccccc4)c3=O)cc2)cc1 | 1.95% | –
9 | O=C(Nc1cccc(S(=O)(=O)NC2=NCCC2)c1)c1ccc(F)cc1F | -1.03% | –
10 | CCCc1cc(=O)oc2c(C)c(OCC(=O)Nc3ccccn3)ccc12 | – | 5.17 µM (active)
11 | O=C(C[C@@H]1C/C=C\CCC(=O)OC[C@@H]2CCCN2C1=O)NCCO | 3.18% | –
12 | O=C(COc1ccccc1Cl)N1CCCCCCC1 | 3.7% | –
13 | Nc1ccc(S(=O)(=O)Nc2nccc(/C=C/c3ccc(Br)s3)n2)cc1 | 2.69% | –
14 | COc1ccc2[nH]c3c(c2c1)CCN1C(=O)C(CC(=O)NCCc2ccccn2)C[C@H](C(=O)N2CCOCC2)[C@@]31C (some centres undefined) | 7.43% | –
15 | COc1ccc(CNC(=O)COc2ccccc2C(=O)c2cnn(-c3ccccc3)c2)cc1OC | 0.697% | –
16 | CCc1ccc(NC(=O)N2CCN(c3ccccc3)CC2)cc1 | 2.07% | –
17 | COc1ccccc1N=Cc1c(O)c2ccccc2oc1=O | 0.524% | –
18 | Cc1cccc(C)c1-n1c(C)cc(/C=C2\C(=O)NN(c3ccccc3)C2=O)c1C | 5.82% | –
19 | COc1ccc(-n2cnc3cc(C(=O)NC4CCCC4)ccc32)cc1 | 12.1% | –
20 | CCOC(=O)c1c(N)nn(C(=O)c2ccccc2)c1-c1ccccc1 | -8.81% | –
21 | C=CC[C@@H](CC(=O)N[C@H](CO)Cc1ccccc1)C(=O)N[C@@H](COC(=O)[C@@H](CC=C)Cc1ccc(F)cc1)Cc1c[nH]c2ccccc12 | 0.481% | –
22 | COc1ccc(C(CC(=O)c2ccccc2)S(=O)(=O)c2ccccc2)cc1 (centres undefined) | – | 18.4 µM (active)
23 | CCCC(=O)N(CCN1CCOCC1)c1nc2ccc(OCC)cc2s1 | 0.969% [at 9.26 µM] | –
24 | CCCCNC(=O)C(C)N(CCN(C)C)C(=O)CCCCCN1C(=O)NC(c2ccc(Cl)cc2)C(C(=O)OCc2ccccc2)=C1C (centres undefined) | -3.93% | –
